Measured values from PubChem BioAssay AID686978 (National Center for Advancing Translational Sciences (NCATS), 2013).
“And” between values parts separate entries of the source, which are not always exact repeats. Identical values can stand only once. About 64,000 (15%) of roughly 420,000 compounds were called active. Roughly 27% stayed inconclusive and do not appear here. The call rests on the fitted dose curve; in most records, active means well fitted inhibition curve with a large enough effect; inconclusive means small, poorly fitted or top-dose-only effect; inactive means flat fitted curve, though single readings scatter. Only a sample is shown. A structure can be active in one record and inactive in another.

Test: qHTS for Inhibitors of human tyrosyl-DNA phosphodiesterase 1 (TDP1): qHTS in cells in absence of CPT; further: nearly all actives have a fitted effect of over 55% in size
Conditions: DT40 Tdp1-/- hTDP1 cells, no CPT, ATP luminescence, 48 h; activity change, negative = growth inhibition: at 46.2 µM (top of the series)
Summary of the method: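 A cellular qHTS used chicken DT40 cells lacking endogenous Tdp1 but carrying stably transfected human TDP1. Compounds were applied without camptothecin, and cell growth kinetics were judged by ATP-dependent luminescence after ≥48 hr.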
On the % scale 0 is the no-effect control and ±100 the full control effect; potency means the concentration at half of the fitted maximal effect.

Structure (SMILES)	Potency	activity change, negative = growth inhibition
CC(C)(O)C#Cc1ccc(CNC[C@H]2O[C@@H](n3cnc4c(=O)[nH]c(N)nc43)[C@H](O)[C@@H]2O)s1	–	2.14% (inactive)
Cc1cc(C)n(Cc2cnc(N3CCOCC3)s2)n1	–	32.3% (inactive)
Cc1ccc(S(=O)(=O)c2cn(Cc3ccccc3)c3cc(N4CCCC4)c(F)cc3c2=O)c(C)c1	9.2 µM (active)	–
COc1cc(/C=C2\C(=N)N3N=C(CC(=O)N4CCOCC4)SC3=NC2=O)cc(OC)c1OC	–	12.8% (inactive)
COc1cc2sc(C)nc2cc1C	–	2.23% (inactive)
CC(=O)c1ccc(NC(=S)NC(=O)CC(C)C)cc1	–	10.3% (inactive)
CCc1c(C)nc2c(OC)cccc2c1Cl	–	-7.5% (inactive)
COc1cc(C2C(C#N)=C(N)Oc3n[nH]c(-c4ccccn4)c32)cc(OC)c1OC (stereo not drawn)	–	-15.1% (inactive)
O=c1c(-c2ccccc2)coc2c(CN3CCOCC3)c(O)ccc12	–	-9.85% (inactive)
Cc1ccc(S(=O)(=O)N(C)C)cc1NC(=O)COC(=O)/C=C/c1cccs1	–	-17.8% (inactive)
C/C(=N\NS(=O)(=O)c1ccc(Cl)cc1)c1ccc(NC(=O)c2ccco2)cc1	–	-12.3% (inactive)
CCCCn1c(N)c(N(CCC(C)C)C(=O)c2ccc(COc3ccccc3)o2)c(=O)[nH]c1=O	–	-8.96% (inactive)
Cc1[nH]n(-c2ccccc2)c(=O)c1N=Nc1ccccc1C(=O)N1CCCCC1	–	5.87% (inactive)
Cc1ccc(C)c(NC(=O)CCC(=O)N/N=C2/CC(=O)CC(C)(C)C2)c1	–	-11.3% (inactive)
Cn1cc(CN2CCCCC2c2ccccn2)c(-c2ccc3c(c2)OCCO3)n1 (stereo not drawn)	–	-11.7% (inactive)
COCCN1C=C2C(=O)C(C)(OC(=O)C3CCCC3)C(=O)C=C2C=C1c1ccsc1 (stereo not drawn)	–	-8.49% (inactive)
C=CCNC(=O)c1cc2nc(C3CC3)cc(C(F)F)n2n1	–	16.9% (inactive)
NS(=O)(=O)c1cccc(NC(=O)CC23CC4CC(CC(Br)(C4)C2)C3)c1	–	-2.07% (inactive)
CCCS(=O)(=O)NCc1c(C)ncc2c1CCN(C(=O)c1ccc(F)c(F)c1)C2	–	2.82% (inactive)
CCOc1ccc(S(=O)(=O)N(CC(=O)O)c2ccccc2)cc1	–	2.09% (inactive)
COc1cc2ccccc2cc1C(=O)Nc1ccc(NC(=O)c2cccs2)cc1	20.6 µM (active)	–
CN(C)c1ccc(S(=O)(=O)NCC(=O)NCC2CCCCC2)cc1[N+](=O)[O-]	–	0.804% (inactive)
CCOC(=O)c1cc(=O)c2ccc(OCc3ccccc3)cc2o1	–	-11.2% (inactive)
O=C(Nc1ccc(N2CCOCC2)c(Cl)c1)c1ccc(S(=O)(=O)N2CCOCC2)cc1	14.6 µM (active)	–
O=C(O)C(c1ccccc1)C1(O)CCCCC1 (stereo not drawn)	–	-7.94% (inactive)
NC(=O)CN1CCCC1c1ccc2c(c1)OCCO2 (stereo not drawn)	–	-8.83% (inactive)

Structure (SMILES)	Potency	activity change, negative = growth inhibition
O=C(CSc1oc(-c2ccccc2)nc1S(=O)(=O)c1ccc(Br)cc1)NC1CCCCC1	–	-0.03% (inactive)
CCC(C)c1ccc(NC(=S)N2CCCC2)cc1 (stereo not drawn)	10.3 µM (active)	–
O=C(COC(=O)C1CCN(S(=O)(=O)c2ccc3c(c2)OCCO3)CC1)Nc1ccccc1OC(F)F	–	-20.5% (inactive)
O=C(Nc1cc(C(F)(F)F)ccc1Cl)c1cc2nc(-c3ccc4c(c3)OCO4)cc(C(F)(F)F)n2n1	–	-2.54% (inactive)
O=C(O)CCSc1nnc(-c2ccccc2)n1-c1ccccc1	–	-12.5% (inactive)
CCOC(=O)N1CCN(S(=O)(=O)c2ccc(Br)cc2)CC1	–	2.06% (inactive)
CC(C)C(=O)Nc1cccc(NC(=O)c2ccc([N+](=O)[O-])cc2Cl)c1	–	-16.9% (inactive)
CCOC(=O)C(Cc1ccccc1)NC(=O)CCC(=O)c1ccc(OC)cc1 (stereo not drawn)	–	-4.08% (inactive)
CN(CC(=O)NCCc1ccccn1)S(=O)(=O)c1ccc(Cl)cc1	–	0.788% (inactive)
CC(C)(C)C(=O)Cn1c(NCCO)nc2ccccc21	–	-3.49% (inactive)
CCN(C(=O)CSc1nc(N)cc(=O)[nH]1)C1CCS(=O)(=O)C1 (stereo not drawn)	–	23% (inactive)
Cc1ccc(S(=O)(=O)N(Cc2nc(-c3ccc(Cl)cc3)no2)C2CCCCC2)cc1	16.4 µM (active)	–
CS(=O)(=O)N(CC(=O)N1CCN(Cc2ccc3c(c2)OCO3)CC1)c1ccc2c(c1)OCO2	–	-25.9% (inactive)
c1ccc(-c2nc(NCc3ccco3)c3ccccc3n2)cc1	23.1 µM (active)	–
CCOC(=O)N1CCN(C(=O)c2cc3c(ccc4ccccc43)oc2=O)CC1	–	-24.1% (inactive)
COc1ccc(-c2c(C#N)cnc(C)c2C)c(O)c1OC	–	-27.4% (inactive)
Cc1ccc(S(=O)(=O)N/N=C\c2cc3c(cc2[N+](=O)[O-])OCO3)cc1	18.4 µM (active)	–
Cc1ccc(C2(C)NC(=O)N(CC(=O)Nc3ccccc3C(=O)N3CCCCC3)C2=O)cc1 (stereo not drawn)	–	3.02% (inactive)
CC(=O)Nc1ccc(NC(=O)CN2CCCC(C)C2)c(Cl)c1 (stereo not drawn)	–	-19.7% (inactive)
CC(C)S(=O)(=O)c1oc(-c2ccc(F)cc2)nc1S(=O)(=O)c1ccc(F)cc1	0.326 µM (active)	–
CN(C)/C=C/C(=O)c1cnc2sccn2c1=O	–	1.42% (inactive)
CCC(Oc1ccccc1C)C(=O)Nc1ccc(S(=O)(=O)Nc2cc(C)on2)cc1 (stereo not drawn)	–	-6.61% (inactive)
CCOC(=O)c1ccccc1CN1C(=O)c2ccccc2S1(=O)=O	–	-23.2% (inactive)
COc1ccc2[nH]c(C(=O)Nc3ccccc3Cl)cc2c1	–	-24.8% (inactive)
Cc1cccc(C)c1NC(=O)N1CC=C(n2c(=O)[nH]c3ccccc32)CC1	20.6 µM (active)	–
COc1cc2nc(C#Cc3nc4cc(OC)c(OC)cc4[nH]3)[nH]c2cc1OC	–	-2.38% (inactive)

Structure (SMILES)	Potency	activity change, negative = growth inhibition
O=C(CC1SCCNC1=O)Nc1ccc(Cl)cc1 (stereo not drawn)	–	-10.1% (inactive)
CCCCc1nn2c(=O)cc(COC(=O)c3cccc(NC(=O)COc4ccccc4)c3)nc2s1	–	-10.2% (inactive)
Cc1ccc(S(=O)(=O)N(NC2=NS(=O)(=O)c3ccccc32)C(=O)c2ccccc2)cc1	–	-14.8% (inactive)
O=C(NCCCn1ccnc1)Nc1ccc(Cl)cc1Cl	–	-10.9% (inactive)
CCN(CC)CCCNC(=O)CCn1nc(-c2ccc(Cl)cc2)ccc1=O	–	-12.9% (inactive)
O=C(/C=C/c1ccc(Cl)c([N+](=O)[O-])c1)c1ccc(O)cc1	4.61 µM (active)	–
CCOC(=O)N1CCN(C(=O)C2CCN(Cc3ccc(OC)cc3OC)CC2)CC1	–	-4.56% (inactive)
O=C(c1c(F)cccc1F)N1CCN(c2ncc(Br)cn2)CC1	–	-26.9% (inactive)
CC1(c2ccccc2)NC(=O)N(CC(=O)Nc2cc(Cl)ccc2N2CCOCC2)C1=O (stereo not drawn)	–	3.58% (inactive)
CCOc1cc(C2C(C(=O)OC)=CN(C3CCCC3)C=C2C(=O)OC)cc(Br)c1O	–	-11.2% (inactive)
CC(=O)N(c1ccc2oc(=O)sc2c1)S(=O)(=O)c1ccc(C)cc1	16.4 µM (active)	–
CC1CCN(C(=O)c2ccccc2NC(=O)Cc2ccccc2)CC1	–	9.05% (inactive)
COc1ccc(OC)c(CCNC(=O)CCCn2c(=O)c3cccn3c3cccnc32)c1	20.6 µM (active)	–
COc1ccc(CNC(=O)CN(Cc2ccc(Cl)cc2)S(C)(=O)=O)cc1	–	-2.62% (inactive)
Cc1cccc(-n2ncc(C#N)c2-n2cccc2)c1	–	-15.3% (inactive)
COc1ccccc1-c1ccnc(-n2ncc(C(=O)NCCc3ccncc3)c2C)n1	–	-3.85% (inactive)
COc1ccc2oc(=O)cc(-c3cc4ccccc4o3)c2c1	–	-16.8% (inactive)
O=[N+]([O-])c1cccc(/C=N/Nc2ncc(Br)cn2)c1	–	-9.68% (inactive)
CN1CCCCCC1C(=O)NCCN1Cc2ccccc2OC(c2ccsc2)C1 (stereo not drawn)	–	-4.19% (inactive)
Cc1cc(Br)cn2c(Cc3ccccc3C(F)(F)F)c(-c3ccc(Cl)cc3)nc12	inactive	–
Cc1ccc(S(=O)(=O)N(CC(=O)Nc2ccc(Cl)cc2Cl)c2ccccc2C)cc1	11.6 µM (active)	–
COc1ccc(C2C(C(C)=O)=C(O)C(=O)N2Cc2cccnc2)cc1 (stereo not drawn)	–	-13.7% (inactive)
O=C(Cn1ccc2cc(S(=O)(=O)N3CCCC3)ccc21)NCc1ccccc1	9.2 µM (active)	–
CCOc1ccc(C(=O)NC(C(=O)NCc2ccccn2)C(C)C)cc1 (stereo not drawn)	–	-22.4% (inactive)
O=C(Nc1ccc(Cl)cc1)C1Cc2c(-c3ccc4c(c3)OCO4)ccnc2O1 (stereo not drawn)	20.6 µM (active)	–
CCn1cc(C(=O)N2CC=C(c3ccccc3)CC2)c(=O)c2ccc(C)nc21	–	-15.4% (inactive)

Structure (SMILES)	Potency	activity change, negative = growth inhibition
O=C(COc1ccccc1F)Nc1nc(-c2ccccn2)cs1	4.61 µM (active)	–
O=C(CCC(=O)N/N=C/c1ccc(Br)o1)N/N=C/c1ccc(Br)o1	–	1.16% (inactive)
CCCNC(=S)N1CCC(NC(=O)c2ccc(OC)cc2)CC1	–	-23% (inactive)
COc1ccc(-c2nnc(SCC(=O)Nc3cccnc3Cl)n2C)cc1	–	0.301% (inactive)
COc1ccc(CCNC(=O)C2CCN(c3nn4c(=O)cc(C)nc4s3)CC2)cc1OC	–	6.86% (inactive)
O=C(CSc1nnnn1C1CCCC1)Nc1ccc2c(c1)OCCO2	–	0.417% (inactive)
O=C(CCN1C(=O)c2ccncc2C1=O)Nc1ccc2c(c1)OCCO2	–	-12.2% (inactive)
CC1(C)Cc2c(sc3nc(SCC(=O)NCc4ccccc4)n(-c4ccccc4)c(=O)c23)CS1	–	-5.28% (inactive)
CCOC(=O)Cn1c(=O)oc2cc(S(=O)(=O)NCC3CCCO3)ccc21 (stereo not drawn)	–	-6.29% (inactive)
Nn1cnnc1N/N=C/c1cc([N+](=O)[O-])c(Cl)cc1Cl	–	2.17% (inactive)
Cc1ccc(/C=C/C(=O)OCC(=O)Nc2cccnc2Cl)cc1	–	6.96% (inactive)
CC(C)c1ccc(OCC(O)CN2CCN(c3ccccn3)CC2)cc1 (stereo not drawn)	10.3 µM (active)	–
CN(C(=O)CSc1nc2ccccc2n1Cc1ccccc1C#N)c1ccccc1	18.4 µM (active)	–
O=C(c1cccc(S(=O)(=O)Nc2ccccc2Cl)c1)N1CCN(C(=O)c2ccco2)CC1	–	1.12% (inactive)
CCOc1ccc2nc(SC(CC)C(=O)Nc3cc(C)on3)sc2c1 (stereo not drawn)	18.4 µM (active)	–
Cc1ccc(-c2nn(-c3ccccc3)cc2C(=O)NC2CCC(O)CC2)cc1 (stereo not drawn)	–	-23.4% (inactive)
Cc1ccc2c(c1)C(O)(CC(=O)c1cccc(-n3cccc3)c1)C(=O)N2 (stereo not drawn)	–	10.3% (inactive)
COc1ccc(Cl)cc1NC(=O)COc1ccc2c(c1)OCO2	–	-1.31% (inactive)
C/C(Cc1ccccc1)=N\NC(=O)CNC(=O)c1ccccc1Cl	–	6.63% (inactive)
C/C(=N\NC(=O)COc1ccc(C)cc1[N+](=O)[O-])c1ccc2c(c1)OCCO2	–	-13.3% (inactive)
CN(CC(=O)NCCc1ccc(S(N)(=O)=O)cc1)CC(=O)Nc1ccc(F)c(F)c1F	–	-17.4% (inactive)
CCN(CCn1cccn1)C(=O)CC1C(=O)NCCN1Cc1cccc(OC)c1OC (stereo not drawn)	–	-27% (inactive)
CCCCn1c(SCC(=O)N2CCCC2=O)nc2cc(S(N)(=O)=O)ccc21	–	2.67% (inactive)
Cc1ccc(-c2nnc(SCc3ccccc3C)o2)cc1	–	-26.2% (inactive)
O=C(OCCN1CCOCC1)C1(c2ccccc2)CCCCC1	inactive and 26.6 µM (active)	–
